Screens (PubChem BioAssay)
DT40 TDP1 no CPT: qHTS for Inhibitors of human tyrosyl-DNA phosphodiesterase 1 (TDP1): qHTS in cells in absence of CPT | DT40 Tdp1-/- hTDP1 cells, no CPT, ATP luminescence, 48 h | Potency, µM (series often up to 46.2 µM), inactives show at the top dose activity change, negative = growth inhibition, usual class: inhibitors | 15% of 420,000 active | AID 686978, 2013; also: potency is read from the fitted curve at half-maximal effect; nearly all actives have a fitted effect of over 55% in size
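Chicken DT40 Tdp1-/- cells stably complemented with human TDP1 were seeded at 400 cells/well with DMSO in place of 20 nM camptothecin. After compound pinning, cells grew at least 48 hr at 37 °C; viability read by CellTiter-Glo luminescence.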
IL1B secr inh: qHTS for Inhibitors of Inflammasome Signaling: IL-1-beta AlphaLISA Primary Screen | 4.7% of 360,000 active | THP-1 LPS/ATP IL-1B secretion, AlphaLISA, 16 h; stronger effect = lower value | activity change, % at 57.5 µM | AID 743279, 2014; in the data active = activity change below about -50%; inconclusive = mostly about -30% to -49%
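Secreted IL-1B measured by AlphaLISA bead assay after 16 h compound exposure of THP-1 cells; compounds (final up to 57.5 uM) added 1 h before LPS (250 ng/mL) and ATP (1.25 mM) stimulation; lower signal means less secretion.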
ALOX12 inh: Primary qHTS assay for inhibitors of human arachidonate 12S-lipoxygenase (ALOX12): Round 2 | Polyunsaturated fatty acid lipoxygenase ALOX12 (Homo sapiens), P18054 | purified 12hLO, xylenol orange hydroperoxide absorbance | Potency, µM (top dose mostly 108 µM), without a hit: top-dose activity change, negative = inhibition, most hits filed as inhibitors | 1.1% of 580,000 active; also: potency is read from the fitted curve at half-maximal effect
Target sequence (P18054 whole entry, looked up): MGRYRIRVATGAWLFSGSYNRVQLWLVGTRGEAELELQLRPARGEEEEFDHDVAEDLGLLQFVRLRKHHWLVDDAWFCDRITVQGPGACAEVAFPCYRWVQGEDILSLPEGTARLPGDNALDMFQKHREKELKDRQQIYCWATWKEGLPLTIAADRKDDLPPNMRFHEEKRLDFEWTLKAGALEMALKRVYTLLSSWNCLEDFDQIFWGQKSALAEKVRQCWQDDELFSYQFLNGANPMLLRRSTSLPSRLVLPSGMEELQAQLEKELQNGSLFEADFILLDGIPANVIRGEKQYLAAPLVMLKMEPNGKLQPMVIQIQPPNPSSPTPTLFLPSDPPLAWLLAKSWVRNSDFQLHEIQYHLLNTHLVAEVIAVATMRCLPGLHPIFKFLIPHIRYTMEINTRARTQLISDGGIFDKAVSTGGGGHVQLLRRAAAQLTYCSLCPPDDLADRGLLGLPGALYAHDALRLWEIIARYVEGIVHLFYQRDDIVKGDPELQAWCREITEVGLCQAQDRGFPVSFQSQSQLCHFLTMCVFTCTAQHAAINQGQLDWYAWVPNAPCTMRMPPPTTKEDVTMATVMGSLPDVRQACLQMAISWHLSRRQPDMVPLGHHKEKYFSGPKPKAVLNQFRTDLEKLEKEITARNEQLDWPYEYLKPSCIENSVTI
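Purified human 12hLO (150 nM final) in 25 mM Hepes, 0.01% Triton X-100, pH 7.0 was preincubated 15 min at room temperature with compound. Then 40 uM arachidonic acid was added, 30 min. Hydroperoxide was read by Fe-XO absorbance ratio 573/405 nm.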
HT1080 IDH1KD tx: qHTS for induction of synthetic lethality in tumor cells producing 2HG: qHTS for the HT-1080-IDH1KD cell line. HT-1080 IDH1 knockdown viability, ATP luminescence, 48 h. Potency, µM (doses to about 46.1 µM), for inactives: at the top dose activity, negative = toxicity, usual class: cytotoxic. 2% of 360,000 active;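 also: potency is read from the fitted curve at half-maximal effect; 0% = DMSO wells and -100% = cell-free medium wells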
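HT-1080-IDH1KD cells (IDH1 knocked down), 750/well in RPMI with 5% FBS, treated with compound 48 h at 37 degrees C. Viability by CellTiter-Glo luminescence, normalised to DMSO and no-cell wells; concentration-response curves classed.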
HT1080NT lethal: qHTS for induction of synthetic lethality in tumor cells producing 2HG: qHTS for the HT-1080-NT fibrosarcoma cell line; HT-1080-NT fibrosarcoma viability, CellTiter-Glo ATP luminescence, 48 h; Potency, µM (titrated, usually from 46.1 µM), without a hit: at the highest dose activity, negative = less viability, usual class: cytotoxic; 1.6% of 360,000 active; AID 686970, 2013;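 also: NT is the 2HG producing partner of a matched IDH1 knockdown line; potency is read from the fitted curve at half-maximal effect; 0% = DMSO-treated cells and -100% = media-only wells without cells; nearly all actives have a fitted effect of over 55% in size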
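Fibrosarcoma NT cells, 750 per well in 5% FBS RPMI, were exposed to compound for 48 hours. Viability: CellTiter-Glo luminescence.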
TDP1 cell CPT: qHTS for Inhibitors of human tyrosyl-DNA phosphodiesterase 1 (TDP1): qHTS in cells in presence of CPT. chicken DT40 Tdp1-/-;hTDP1 cells + 20 nM CPT, ATP luminescence, 48 h. Potency, µM (doses to about 46.2 µM), inactives show top-dose activity change, negative = growth inhibition, hits mostly inhibitors. 12% of 420,000 active; also: potency is read from the fitted curve at half-maximal effect; nearly all actives have a fitted effect of over 55% in size
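Cell growth measured by CellTiter-Glo luminescence after a minimum 48 h, 37 C compound exposure with 20 nM CPT in Tdp1-knockout DT40 cells stably expressing hTDP1, seeded 400/well; qHTS titration format.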
* hit, by the source's call; ? = inconclusive; . = no result shown; [ ] = remark or other dose. Shown is part of a subset that was picked to be rich in hits. Unless noted, calls follow the shape of the dose curve; as a rule, active = well fitted curve in the direction sought with a large enough effect; inconclusive = small, poorly fitted or top-dose-only effect, or another doubt; inactive = no such curve, though single readings can be large; an effect the other way counts as inactive or inconclusive. Unless noted, % is scaled to controls: 0 for no effect and ±100 for the full control effect.

SMILES | DT40 TDP1 no CPT | IL1B secr inh | ALOX12 inh | HT1080 IDH1KD tx | HT1080NT lethal | TDP1 cell CPT
CCOC(=O)Cc1csc(NC(=O)CSc2ncnc3c2cnn3-c2ccc(OC)cc2)n1 | 15µM* | 2 | 29% | -2% | 4% | ?
CC(=O)N(C)c1ccc(NC(=O)CC2C=CCC2)cc1 (stereo unspecified) | . | . | 8% | . | . | .
OC1CCC(Nc2nccc3[nH]c(-c4ccccc4Cl)nc23)CC1 (stereo unspecified) | . | . | 1% | . | . | .
COc1ccc(OC)c(/C=C2\N=C(c3ccccc3)OC2=O)c1 | -14% | -6 | 9% | 4% | 2% | -12%
CC(C)c1nc2nccc(-c3ccco3)n2n1 | . | . | 27% | . | . | .
COC(=O)C(CCSC)NC(=O)Cn1ncc2c(=O)oc3ccccc3c21 (stereo unspecified) | -15% | -55* | -1% | 4% | -6% | ?
NC(N)=NS(=O)(=O)c1ccc(NC(=S)NC(=O)/C=C/c2ccc(F)cc2)cc1 | -1% | 0 | 1% | -4% | -1% | -13%
CC(=O)c1cccc(Nc2nc(-c3ccccc3)cs2)c1 | ? | -1 | -25% | -17% | -21% | ?
COc1ccc(NC(=O)c2cc(C3CCCCN3S(=O)(=O)c3c(C)noc3C)on2)c(C)c1 (stereo unspecified) | ? | 0 | -1% | 4% | 2% | ?
CCOc1ccc(S(=O)(=O)N2CCC(C(=O)Nc3ccccc3N3CCCC3)CC2)cc1 | 21µM* | ? | -10% | 13% | -9% | ?
COC(=O)c1ccc2c(=O)[nH]c(COC(=O)c3[nH]c(C)c(C(C)=O)c3C)nc2c1 | 16µM* | 32 | -16% | -17% | -12% | ?
CC(C)/C=C(/C(=O)c1ccc(Cl)cc1Cl)n1cncn1 | 21µM* | -71* | ? | 0% | -16% | ?
CCOC(=O)C1=C(N)n2c(s/c(=C\c3cccnc3)c2=O)=C(C#N)C1c1cccnc1 (stereo unspecified) | 16% | 3 | 7% | 3% | -2% | 11%
N#Cc1cccc(COC(=O)CCC(=O)c2ccc3c(c2)OCCCO3)c1 | . | . | 29% | . | . | .
Cc1ccsc1CN1CCc2nc(N3CCN(c4ccccc4F)CC3)ncc2C1 | ? | . | 4% | . | . | ?
O=C(NCC1CCCO1)c1cc([N+](=O)[O-])ccc1Cl (stereo unspecified) | -10% | -17 | -5% | 13% | 13% | -15%
CC(C)C(N)c1cccs1 (stereo unspecified) | . | . | 25% | . | . | .
O=C(Nc1cccc(F)c1)C1CCN(C(=O)N2CCOc3ccccc32)CC1 | ? | -26 | 7% | -4% | -1% | ?
COc1ccc(OC)c(CN2CCN(C(=O)c3ccc(S(=O)(=O)N4CCCCCC4)cc3)CC2)c1 | 21µM* | ? | -14% | -9% | -8% | ?
COc1ccc(OC)c(CCNC(=O)C(C)n2c(C)c3cnn(-c4ccccc4)c(=O)c3c2C)c1 (stereo unspecified) | ? | . | -14% | . | . | 21µM*
CCOc1ccc(NS(=O)(=O)c2ccc3[nH]cc(C(=O)NCc4ccccc4)c(=O)c3c2)cc1 | ? | . | ? | . | . | -27%
CCCNC(=O)[C@H]1O[C@@H]1C(=O)N[C@H](C(=O)N1CCC[C@H]1C(=O)OC)[C@@H](C)CC | 2.4µM* | . | 9% | . | . | 1.9µM*
CCC12CN3CC(CC)(CN(C1)C3c1c(O)ccc3ccccc13)C2=O (stereo unspecified) | -6% | 18 | -7% | -1% | -2% | -3%
CCOc1ccccc1CNC(=O)c1ccccc1NC(=O)C1=CSCCO1 | 26µM* | -9 | 3% | -3% | -25% | ?
CCc1ccc(C(=O)c2cn(CC(=O)Nc3cccc(OC)c3)c3ccc(OC)cc3c2=O)cc1 | 23µM* | . | -28% | . | . | ?
SMILES | DT40 TDP1 no CPT | IL1B secr inh | ALOX12 inh | HT1080 IDH1KD tx | HT1080NT lethal | TDP1 cell CPT
O=C(O)Cn1ccc2cc(OCc3cccc(-c4ccc(F)c(Cl)c4)c3)cnc21 | . | . | 50µM* | . | . | .
COc1ccc(OC)c(CNC(=O)C(C)n2c(C)c3cnn(-c4ccccc4)c(=O)c3c2C)c1 (stereo unspecified) | 12µM* | . | -10% | . | . | ?
CCC(NC(=O)c1ccc2nc(Cc3ccc(OC)cc3)oc2c1)c1ccncc1 (stereo unspecified) | 3.7µM* | -17 | 17% | 21µM* | ? | 7.3µM*
OCC1(CCc2ccccc2)CCN(Cc2ccc(OC(F)F)cc2)CC1 | ? | -21 | -19% | ? | ? | ?
Cc1nc(C(=O)NCCO)cc2c1[nH]c1ccccc12 | -6% | -4 | 0% | 13% | 0% | 9%
CCCC(=O)Nc1nc(-c2ccc3c(c2)CCN3S(C)(=O)=O)cs1 | 23µM* | ? | -40% | 1% | 1% | ?
COc1cccc(-c2cnc(C(O)c3ccc(SC)cc3)[nH]2)c1 (stereo unspecified) | 16µM* | 15 | -12% | -16% | 8% | ?
COc1cc(OC)cc(-c2cc3ccc(OC)cc3cn2)c1 | 13µM* | -4 | -18% | ? | ? | 16µM*
Cc1ccc(C(c2nnnn2C2CCCC2)N2c3ccccc3CC2C)cc1 (stereo unspecified) | 18µM* | 1 | -7% | -10% | -6% | ?
O=C(NCc1ccccc1)c1cc(C2CCCN(C(=O)c3ccc4c(c3)CCO4)C2)on1 (stereo unspecified) | ? | -8 | 5% | -15% | -12% | ?
CC1(C)CCN2CCC(C)(C)c3c(O)ccc1c32 | 3.7µM* | 14 | ? | ? | ? | 3.3µM*
COc1cc2c(NC3CCN(C)CC3)nc(N3CCCN(C)CC3)nc2cc1OCC1CCCNC1 (stereo unspecified) | 0% | . | . | . | . | -16%
CC1(C(=O)Nc2ccc(Cl)cc2)Cc2c(-c3ccc4c(c3)OCO4)ccnc2O1 (stereo unspecified) | ? | 64 | -4% | ? | ? | ?
O=C(O)C(c1ccccc1)N1C(=O)/C(=C\c2ccc(-c3ccccc3Cl)o2)SC1=S (stereo unspecified) | -17% | -9 | 16% | -4% | -9% | 6%
O=C(Cc1ccccc1Cl)NCc1cccnc1 | 11% | 13 | 0% | 0% | 1% | 6%
